Among the data in PubChem BioAssay (Tox21) are Potency and outcome values, retold here.

Test [1] is described as follows: qHTS assay for small molecule agonists of the p53 signaling pathway (AID 651631; calls by dose curve; also: nearly all actives have a fitted effect of over 15% in size). A digest of the protocol: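 HCT-116 p53RE-bla reporter line, 16 h compound treatment at 37 °C, then fluorescence after 2 h with B/G FRET substrate.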
Test [2] in a line: qHTS assay for small molecules that induce genotoxicity in human embryonic kidney cells expressing luciferase-tagged ATAD5 (AID 651632). Also: nearly all actives have a fitted effect of over 15% in size. A digest of the protocol:
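Increased luciferase signal from ATAD5-tagged reporter cells indicates DNA-damage-driven ATAD5 induction. HEK293T cells are treated for 16 hr at 37C before detection with Amplite.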

A short description of test [3]: qHTS assay for small molecule agonists of the p53 signaling pathway - cell viability (AID 651633; calls by dose curve;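 also: p53RE-bla HCT reporter cells with a stable beta-lactamase p53 reporter; series mostly up to about 83 µM; nearly all actives have a fitted effect of over 30% in size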). A digest of the protocol:
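p53RE-bla cells, seeded at 4,000 per well and rested 5 h at 37 C/5% CO2, received compounds in DMSO for 16 h at 37 C. CellTiter-Glo was then added, and luminescence was read after 30 min at room temperature to gauge cytotoxicity.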

Test [4] is described as follows: qHTS assay for small molecules that induce genotoxicity in human embryonic kidney cells expressing luciferase-tagged ATAD5 - cell viability (AID 651634; calls by dose curve; also: nearly all actives have a fitted effect of over 25% in size). In outline: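 Cytotoxicity counterscreen in HEK293T cells bearing an ATAD5-luciferase reporter: live-cell protease activity measured by CellTiter-Fluor fluorescence after 15.5 hr compound exposure.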
Test [5] can be described thus: qHTS assay for small molecule disruptors of the mitochondrial membrane potential - cell viability (AID 720634; calls by dose curve;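 also: human HepG2 liver cancer cells; series mostly up to about 83 µM; nearly all actives have a fitted effect of over 20% in size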). In outline: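 After overnight attachment at 37 C, HepG2 cells received compound or DMSO vehicle for 1 hr. Viability is then taken from ATP-driven luminescence following a 30 min room-temperature CellTiter-Glo step.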
Test [6] is described as follows: qHTS assay for small molecule disruptors of the mitochondrial membrane potential (AID 720635). Also: potency is read from the fitted curve at half-maximal effect. A digest of the protocol:
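HepG2 cells (2,000/well) attached overnight at 37C, then took compound for 1 hr at 37C, 5% CO2. Mito-MPS dye was added for 30 min; fluorescence was read at 490/535 nm (monomers) and 540/590 nm (aggregates).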

Test [7] is described as follows: qHTS assay to test for compound auto fluorescence at 535 nm (green) in HepG2 cells (AID 720675).
A short description of test [8]: qHTS assay to test for compound auto fluorescence at 460 nm (blue) in HEK293 cells (AID 720678). A digest of the protocol: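 Measured: blue fluorescence (Ex 405/Em 460 nm) of compound-treated HEK293 cells, incubated overnight at 37C with 5% CO2 and scaled to triamterene equivalents.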
The nature of test [9]: qHTS assay to test for compound auto fluorescence at 590 nm (red) in HEK293 cells (AID 720679). A digest of the protocol: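 Using HEK293 cells at 2,000 per well, the screen added 23 nL of each compound after cell attachment and incubated overnight (37C, 5% CO2). The plate reader then captured red-label fluorescence, Ex/Em 540/590nm.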
Test [10] is described as follows: qHTS assay to test for compound auto fluorescence at 590 nm (red) in HepG2 cells (AID 720674). In outline:
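Rose Bengal sodium served as the red fluorophore standard. HepG2 monolayers (overnight attachment, MEM with 10% FBS) were exposed to test compounds for 1 hr at 37 C and read at Ex 540/Em 590 nm.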

Unmarked numbers belong to inactive results. Inconclusive results are not listed. Activity calls are given as the source filed them. Unless noted, calls follow the shape of the dose curve; as a rule, active = well fitted curve in the direction sought with a large enough effect in the repeat runs; inconclusive = weak or mixed curves; inactive = no such curve, though single readings can be large; an effect the other way counts as inactive or inconclusive.

With `CCCCCCCCCCCCCCCCCCO`, the Potency entry in test [1], in test [2], in test [3], in test [4] and in [6] was “inactive” throughout. Besides, the compound was called inactive in test [5], in [7], in [8] and in [9].
For the compound `CCN(C=O)CC`, the Potency entry in [1], in [2], in test [3], in [4] and in [6] was “inactive” each time. Moreover, the outcome in [5], in test [10], in test [7], in test [8] and in test [9] was inactive.
Consider `CO/N=C(\C(=O)N[C@@H]1C(=O)N2C(C(=O)O)=C(CSc3nc(=O)c(O)nn3C)CS[C@H]12)c1csc(N)n1`, for which the Potency result in test [1], in test [2], in test [3], in [4] and in [6] was “inactive” each time. Further, the outcome in test [5], in test [10], in [7], in [8] and in test [9] was inactive.
For `COc1cc2c(cc1OC)-c1cc3ccc(OC)c(OC)c3c[n+]1CC2`, the Potency result in [1], in test [2], in [3] and in test [4] was “inactive” in each case. Further, the call in test [5], in [10], in [7], in test [8] and in test [9] was inactive. The Potency in test [6] was 17.4 µM (active).
Regarding `CC(C)(C)C(=O)c1ccccc1`, the Potency result in test [1], in [2], in test [3], in test [4] and in [6] was “inactive” in each case. Further, the call in test [5], in test [10], in test [7], in [8] and in test [9] was inactive.
On to `CCCCOCCOC(=O)COc1cc(Cl)c(Cl)cc1Cl`, for which the Potency entry in [1], in test [2], in [3] and in test [4] was “inactive” throughout. The result in test [5], in [10], in test [7], in [8] and in test [9] was inactive.
`CC(C)(C)OC(=O)c1cccc(N)c1`: the Potency entry in test [1], in [2], in [3] and in [4] was “inactive” throughout. For the same compound, the compound was called inactive in [5], in test [7], in test [8] and in test [9]. Moreover, in test [6], the Potency is 35.3 µM (active).
Take `CCOC(=O)c1cnc2c(cnn2CC)c1NN=C(C)C`: the Potency result in test [1], in test [2], in [3] and in test [4] was “inactive” in each case. Moreover, the outcome in test [5], in [10], in test [7], in test [8] and in [9] was inactive.
For `Clc1cc(Cl)c(Cl)nc1Cl`, the Potency entry in [1], in test [2], in test [3], in [4] and in [6] was “inactive” in each case. Also, the outcome in test [5], in test [10], in test [7], in [8] and in [9] was inactive.
Consider `CCC(C)(CCCC(C)C)OC(C)=O` (stereo unspecified), for which the Potency entry in [1], in [2], in test [3], in test [4] and in [6] was “inactive” throughout. Moreover, the result in test [5], in test [10], in test [7], in test [8] and in test [9] was inactive.
Consider `C=COCC1CCC(COC=C)CC1` (stereo unspecified), for which the Potency result in test [1], in [2], in test [3], in [4] and in test [6] was “inactive” in each case. Further, the compound was called inactive in [5], in [7], in test [8] and in [9].
For the compound `CC12CCC(C(=O)C1=O)C2(C)C` (stereo unspecified), the Potency entry in test [1], in [2], in test [3], in test [4] and in test [6] was “inactive” in each case. Also, the compound was classed as inactive in [5], in test [10], in test [7], in [8] and in [9].
In the case of `CC(C)=CCC/C(C)=C/C#N`, the Potency entry in test [1], in test [2], in test [3] and in test [4] was “inactive” each time. Also, the call in [5], in test [10], in [7], in test [8] and in test [9] was inactive.
In the case of `CCOC(=O)c1ccccc1`, the Potency result in test [1], in test [2], in test [3], in [4] and in test [6] was “inactive” each time. Further, the result in test [5], in test [10], in [7], in test [8] and in test [9] was inactive.
Turning to `COc1cc(C(=O)OC(COCCC(C)C)CN2CCOCC2)cc(OC)c1OC` (stereo unspecified), the Potency entry in test [1], in [2], in test [3], in test [4] and in test [6] was “inactive” in each case. Besides, the call in test [5], in test [10], in test [7], in test [8] and in test [9] was inactive.
With `C[N+]1(CC2COC(c3ccccc3)(c3ccccc3)O2)CCCCC1` (stereo unspecified), the Potency result in test [1], in test [2], in test [3], in test [4] and in test [6] was “inactive” in each case. The outcome in test [5], in [10], in test [7], in test [8] and in test [9] was inactive.
`C=C(C)C(=O)OCC1CCCO1` (stereo unspecified): the Potency result in [1], in test [2], in test [3], in test [4] and in [6] was “inactive” each time. For the same compound, the result in test [5], in test [10], in test [7], in test [8] and in [9] was inactive.
For `CC(=O)N[C@H]1[C@H]([C@H](O)[C@H](O)CO)OC(C(=O)O)=C[C@@H]1N=C(N)N`, the Potency result in test [1], in test [2], in [3] and in test [4] was “inactive” each time. For the same compound, the result in test [5], in test [10], in test [7], in test [8] and in test [9] was inactive.
`CC(C)C(=O)OC(=O)C(C)C`: the Potency result in test [1], in [2], in test [3], in [4] and in [6] was “inactive” throughout. In addition, the call in test [5], in [7], in [8] and in test [9] was inactive.
On to `c1ccc(CCc2ccccc2)cc1`, for which the Potency entry in [1], in test [2], in [3], in test [4] and in test [6] was “inactive” throughout. Besides, the result in [5], in test [10], in test [7], in [8] and in test [9] was inactive.
Regarding `O=Cc1cccc(Br)c1`, the Potency result in test [1], in [2], in test [3], in test [4] and in [6] was “inactive” in each case. The outcome in test [5], in test [10], in test [7], in [8] and in [9] was inactive.
Turning to `CC(C)(CCC(=O)O)C(=O)O`, the Potency result in test [1], in [2], in [3] and in test [4] was “inactive” in each case. The result in test [5], in test [10], in test [7], in test [8] and in [9] was inactive.
With `NC(=O)N[C@@H](CCC(=O)O)C(=O)O`, the Potency entry in test [1], in test [2], in test [3], in test [4] and in [6] was “inactive” each time. Besides, the call in test [5], in [10], in test [7], in test [8] and in [9] was inactive.
